# PMC5540273 (PLoS ONE, 2017)
# How the values were obtained:
# Details in all cases: concentration: 1 μM, replicates: in singlicate; n = 1
# RIPK4 = tested on: RIPK4
# RIPK5 = tested on: RIPK5
# ROCK1 = tested on: ROCK1
# ROCK2 = tested on: ROCK2
# ROS1 = tested on: ROS1
# [1] = tested on: RPS6KA4(Kin.Dom.1-N-terminal)
# [2] = tested on: RPS6KA4(Kin.Dom.2-C-terminal)
# [3] = tested on: RPS6KA5(Kin.Dom.1-N-terminal)
# [4] = tested on: RPS6KA5(Kin.Dom.2-C-terminal)
# [5] = tested on: T1, RSK1(Kin.Dom.1-N-terminal)
# T1 construct: gene RPS6KA1
# 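Further: KINOMEscan kinase panel screen.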
SMILES,%Inh (RIPK4),%Inh (RIPK5),%Inh (ROCK1),%Inh (ROCK2),%Inh (ROS1),%Inh [1],%Inh [2],%Inh [3],%Inh [4],%Inh [5]
COc1ccc(CSc2nnc(-c3ccc4nccn4c3)o2)cc1C(F)(F)F,0%,0%,14%,0%,3%,11%,21%,22%,1%,18%
COc1ccc(CSc2nnc(-c3ccc4c(c3)CCO4)o2)cc1,0%,0%,0%,0%,0%,0%,0%,0%,1%,0%
COc1ccc(Nc2nccc(N3CCC(NC(=O)C(C)c4ccc(Cl)cc4)CC3)n2)cc1 (centres unmarked) [GSK1379812],0%,0%,15%,16%,40%,19%,0%,3%,42%,2%
COc1ccc2cc(-c3nc(-c4ccccc4C(C)C)[nH]c3-c3ccncc3)ccc2c1 [SB-660566],25%,4%,35%,0%,0%,6%,0%,4%,0%,42%
O=C(Nc1n[nH]c2nc(-c3ccco3)c(Br)cc12)C1CCN(Cc2ccccc2)C1.O=C(O)[C@H](O)[C@@H](O)C(=O)O (centres unmarked) [SB-742034],17%,29%,0%,0%,5%,11%,12%,0%,16%,17%
Cn1cncc1-c1cc2c(Nc3ccc(OCc4ccccc4)cc3)ncnc2cn1 [GW281179],8%,0%,82%,74%,13%,9%,0%,11%,0%,30%
Cn1cnc2c(N)ncnc21 [SKF-97623],0%,0%,38%,26%,0%,0%,0%,0%,0%,23%
O=C(Nc1n[nH]c2nc(-c3cccs3)c(Br)cc12)C1CC1 [SB-735297],7%,3%,0%,0%,6%,0%,8%,10%,4%,14%
CN1c2ccc(-c3ccc(C(N)=O)cc3)cc2-c2[nH]ncc2S1(=O)=O,0%,0%,0%,11%,0%,17%,26%,0%,0%,0%
O=C1NC(=O)C(c2ccc(Cl)cc2)=C1Nc1cccc(Cl)c1 [SB-317651],46%,0%,7%,0%,0%,86%,0%,1%,0%,12%
CNc1nc(-c2ccc3c(N)n[nH]c3c2)cc(N2C[C@@H](C(=O)Nc3ccccc3)CC[C@H]2C)n1 [GSK2298859],0%,0%,,61%,36%,22%,0%,29%,50%,0%
COC(=O)C(NC(=O)NC1CCN(c2ccnc(Nc3ccc(F)cc3)n2)C1)c1ccccc1 (centres unmarked) [GSK1379712],13%,22%,31%,37%,12%,0%,0%,0%,22%,22%
Cc1nccc(-c2c(-c3ccc(F)cc3)ncn2CCCN2CCOCC2)n1.Cl [SB-282975],33%,13%,0%,0%,23%,100%,15%,5%,8%,0%
c1ccc(-c2ccnc3[nH]ccc23)cc1 [SB-693578],28%,7%,90%,88%,0%,0%,8%,5%,26%,28%
COc1ccc(Nc2nccc(-c3ccc(NC(=O)c4cc5cc(F)ccc5[nH]4)cc3)n2)cc1 [GSK1229496],0%,0%,18%,10%,26%,0%,0%,0%,0%,13%
CCn1c(-c2ccccc2)nc2cnccc21 [SB-733416],41%,5%,9%,0%,7%,0%,0%,3%,0%,0%
NS(=O)(=O)c1cccc(N/C=C2\C(=O)Nc3ccc(S(=O)(=O)Cc4c(Cl)cccc4Cl)cc32)c1 [GSK398099],14%,0%,0%,2%,0%,2%,0%,0%,0%,11%
COc1nccc(-c2c(-c3ccc(F)cc3)ncn2CCCN2CCOCC2)n1 [SB-282852],47%,6%,32%,20%,0%,17%,0%,0%,0%,0%
CCn1c(-c2c(N)noc2C)nc2cnccc21 [SB-737856],25%,0%,0%,0%,0%,12%,0%,6%,23%,28%
CSc1ccc(-c2nc3n(c2-c2ccncc2)CCC3)cc1 [SKF-105561],13%,17%,23%,0%,6%,6%,10%,5%,0%,0%
Cc1cccc2c(-c3ccncn3)c(-c3ccc(F)cc3)nn12 [GW515532],8%,0%,3%,13%,0%,0%,0%,21%,0%,0%
